Test [1] can be described thus: CCTE_Harrill_HTTr_Apoptosis_MCF7: CCTE's 6-hour Apoptosis Assessment for the High-Throughput Transcriptomics (HTTr) Platform, in MCF-7 cells cultured in DMEM + 10% fetal bovine serum, Harrill Lab (AID 2284011). An outline of the steps:
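High-content imaging of CellEvent Caspase 3/7 Green signal follows a six-hour exposure, with eight concentrations per chemical. MCF-7 cells grown in DMEM plus 10% fetal bovine serum; activity fitted in both directions against DMSO.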

Test [2] in a line: CCTE_Harrill_HTTr_CellCount_MCF7: CCTE's Cell Proliferation Assessment for the High-Throughput Transcriptomics (HTTr) Platform, Harrill Lab (AID 2284012; active means hit-call score of the fitted dose curve at least 0.9, where 1 is the maximum;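 further: cells exposed to compound for six hours; intended direction is loss of nuclei count meaning fewer cells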). An outline of the steps:
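Cell count served as viability reporter: loss of Hoechst-stained nuclei, counted by high content imaging, marks decreased growth or survival. Exposure was 6 h in MCF-7 cells across eight concentrations, with DMSO as baseline.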

The nature of test [3]: CCTE_Shafer_MEA_dev_firing_rate_mean: CCTE's Neural Network Formation Assay for Mean Firing Rate, Shafer Lab (AID 2284031).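 On AC50: curve fitted for loss of firing so AC50 reflects decreased mean firing rate.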 The procedure, abridged: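 Steps: seed rat cortical cells (1.5 x 10^5/well) with laminin on PEI-coated MEA; dose day 0; record DIV 5/7/9/12, full media and compound exchange after DIV 5 and 9 recordings; compute well-mean firing rate AUC.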
The nature of test [4]: CCTE_Shafer_MEA_dev_per_burst_spike_percent: CCTE's Neural Network Formation Assay for Percent of Spikes in a Burst, Shafer Lab (AID 2284032).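 On AC50: fitted as a decrease in burst spike percentage below DMSO baseline.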 The procedure, abridged: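 Value is trapezoidal AUC over recordings on days 5, 7, 9 and 12 of the well-mean fraction of spikes falling in single-electrode bursts; rat cortical cultures exposed continuously from plating, treatment renewed DIV 5 and 9, fitted downward against DMSO.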

The nature of test [5]: CCTE_Shafer_MEA_acute_burst_number: CCTE's Neural Acute Assay for Single-Electrode Bursts, Shafer Lab (AID 2284013). An outline of the steps: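 Burst totals were derived with adaptive spike detection (8x rms threshold) on filtered signals from rat cortical cultures; change relative to pre-treatment baseline after 40-min compound exposure (0.03-40 uM) was fitted in the negative direction against DMSO.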

Test [6] is described as follows: CCTE_Shafer_MEA_acute_per_burst_spike_number_mean: CCTE's Neural Acute Assay for Average Number of Spikes Per Burst, Shafer Lab (AID 2284015).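 Further: hits are decreases in mean spikes per burst versus baseline.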 The procedure, abridged: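 Percent change in mean spikes per single-electrode burst is compared between a 40 min baseline and a 40 min recording with compound (0.03-40 uM). Cultures were rat cortical neurons on MEA plates at DIV 13 or 15, recorded at 37 C, with DMSO as the negative control.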

Test [7] is described as follows: CCTE_Shafer_MEA_acute_burst_percentage_mean: CCTE's Neural Acute Assay for Percentage of Spikes in a Burst, Shafer Lab (AID 2284017).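 On AC50: curve fitted for loss of signal so potency reflects decreased burst percentage.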 An outline of the steps: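 Well-level mean burst percentage from a 40-min recording after compound (0.03-40 uM) expressed as percent change from a 40-min baseline at 37C. Cultures: primary rat cortical neurons on MEA, dosed on DIV 13 or 15; fitted downward relative to DMSO.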

Test [8] is described as follows: CCTE_Shafer_MEA_acute_burst_percentage_std: CCTE's Neural Acute Assay for Standard Deviation of Burst Percentage, Shafer Lab (AID 2284018).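 Further: fitted in the negative direction so actives lower burst percentage SD.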 The procedure, abridged: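 Primary rat cortical neurons on 16-electrode MEA wells were recorded 40 min at baseline (DIV 13 or 15), then 40 min after compound (0.03-40 uM), at 37 C. Well value is SD across electrodes of spikes-in-bursts/total spikes; endpoint is percent change, DMSO-referenced.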

A short description of test [9]: CCTE_Shafer_MEA_acute_per_network_burst_spike_number_mean: CCTE's Neural Acute Assay for Average Number of Spikes in a Network Burst, Shafer Lab (AID 2284019).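 On AC50: curve fitted for loss of signal so actives reduce spikes per network burst.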 An outline of the steps: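 Acute exposure of rat primary cortical networks (DIV 13/15) on MEAs; adaptive spike detection at 8x rms noise, 37 C. Percent change in spikes per network burst after 40 min with compound (0.03-40 uM), negative direction vs DMSO.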

Test [10] is described as follows: CCTE_Shafer_MEA_acute_per_network_burst_spike_number_std: CCTE's Neural Acute Assay for Standard Deviation of Number of Spikes in a Network Burst, Shafer Lab (AID 2284020).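 Further: fitted for decrease in spike-number SD versus DMSO so actives lower it.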 An outline of the steps:
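Acute MEA exposure, rat cortical neurons, 0.03-40 uM. Per-well % change versus own baseline; DMSO as negative control.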

Test [11] in a line: CCTE_Shafer_MEA_acute_per_network_burst_electrodes_number_mean: CCTE's Neural Acute Assay for Mean Number of Electrodes in a Network Burst, Shafer Lab (AID 2284021).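 Further: curves fitted for decreases only so hits reduce electrodes per burst.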 The procedure, abridged: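 Percent change from baseline was computed as mean electrode count per network burst, comparing 40 min recordings before and during compound (0.03-40 uM) exposure. Cultures were rat cortical neurons at DIV 13 or 15, recorded on MEAs at 37 C with an adaptive 8x rms threshold.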

Test [12] can be described thus: CCTE_Shafer_MEA_acute_network_burst_percentage: CCTE's Neural Acute Assay for Percentage of Network Bursts, Shafer Lab (AID 2284022).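 Further: curves fitted for loss so actives lower network burst percentage.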 An outline of the steps:
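Network burst percentage (spikes in network bursts divided by total spikes) recorded at 37 C over 40 min baseline and 40 min after compound, 0.03-40 uM, in rat cortical cultures at DIV 13 or 15. Analysed as percent change from baseline versus DMSO.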

The nature of test [13]: CCTE_Shafer_MEA_acute_cross_correlation_area: CCTE's Neural Acute Assay for Area of Cross Correlation, Shafer Lab (AID 2284024).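 Further: area under pooled inter-electrode spike cross-correlation near zero lag as percent change from own baseline; curves fitted for loss of cross-correlation area so actives lower synchrony.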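 On outcome: rat primary cortical neuron networks on 48-well MEA at DIV 13 or 15 with 40 min exposure.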 An outline of the steps:
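Percent change in well-wide cross-correlation area (window around zero lag) between 40 min baseline and 40 min post-compound recordings, 37 C; rat cortical cultures on MEA at DIV 13 or 15, dosed 0.03-40 uM, wells needing >/= 10 active electrodes.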

Test [14] in a line: CCTE_Shafer_MEA_acute_cross_correlation_HWHM: CCTE's Neural Acute Assay for Cross Correlation at Half Width at Half Maximum, Shafer Lab (AID 2284026).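 Further: percent change per well from pre-dose baseline in spike cross-correlogram half width; hits are a decrease in cross-correlogram half width relative to DMSO.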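 On outcome: spontaneous network firing of rat primary cortical neurons on multiwell microelectrode arrays.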 The procedure, abridged:
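Per-well percent change in cross-correlogram half width at half maximum, derived from 40-min recordings before and after compound (0.03-40 uM) at 37 C. Cultures were rat cortical neurons, DIV 13 or 15, with adaptive spike detection at 8x rms.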

Test [15] in a line: CCTE_Shafer_MEA_acute_synchrony_index: CCTE's Neural Acute Assay for Synchrony, Shafer Lab (AID 2284027).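 Further: network synchrony index of spontaneous spiking in primary rat cortical neurons on MEAs; fitted for loss of signal so actives lower synchrony relative to DMSO.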 The procedure, abridged:
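Plates equilibrated 20 min at 37 C, baseline recorded 40 min, compound (0.03-40 uM) added, then 40 min more recorded. Cells: primary rat cortical neurons, DIV 13 or 15. Per-well synchrony index change analysed in negative direction against DMSO.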

Several values for one entry are separate records, joined by “and”; a condition that tells them apart may be missing. Equal entries are not always repeated. Records with an inconclusive call do not appear. More than one record can exist for a structure, and the calls need not agree. Activity calls are given as the source filed them. How the source made its calls, unless noted: active means hit-call score of the fitted dose curve at least 0.9, where 1 is the maximum; inactive means score below 0.9.

What is called AC50 is the concentration giving half of the maximal activity seen. With `CN(C)C(=S)SSC(=S)N(C)C`, the outcome in test [1] and in [2] was inactive. The AC50 in test [3] is 7.36 nM (active); in [4] it was 0.0103 µM (active).
On to `CC(C)(C)c1ccc(CSc2cnn(C(C)(C)C)c(=O)c2Cl)cc1`, for which the result in test [1] and in test [8] was inactive. The AC50 in test [5] is 19 nM (active); in [6], 3.63 µM (active); in test [7] it was 2.67 µM (active); in test [9], 1.64 µM (active); in test [10] it was 2.12 µM (active); in test [11], 1.37 µM (active). Also, the AC50 in [12] was 3.29 µM (active); in [13] it was 27.7 nM (active); in [14] it was 4.43 µM (active); in test [15] it was 3.24 µM (active); in [3], 4.92 nM (active); in [4] it was 0.00382 µM (active).
Consider `Cc1ccc(-c2c(Cl)nc(C#N)n2S(=O)(=O)N(C)C)cc1`, for which the result in test [1], in test [5], in [6], in [7], in test [8] and in [9] was inactive. Also, the result in [10], in test [11], in [12], in test [13], in test [14] and in test [15] was inactive. Also, the AC50 in test [3] is 18000 nM (active); in test [4], 18.3 µM (active).
For `CCCC1COC(Cn2cncn2)(c2ccc(Cl)cc2Cl)O1` (configuration not stated), the outcome in test [1], in test [5], in [8] and in test [13] was inactive. Moreover, the AC50 is 20 µM (active) in [6]; 14.6 µM (active) in test [7]; 9.03 µM (active) in [9]; 12.6 µM (active) in [10]; 15.2 µM (active) in test [11]; 20 µM (active) in [12]. Moreover, the AC50 was 25.8 µM (active) in test [14] and 17.5 µM (active) in test [15].
`C=CCC1=C(C)C(OC(=O)C2C(C=C(C)C)C2(C)C)CC1=O` (configuration not stated): the outcome in test [1], in [5], in test [6], in [8], in test [9] and in test [10] was inactive. The result in test [11], in test [13], in test [14], in [3] and in test [4] was inactive. For the same compound, the half-maximal activity concentration (AC50) is 2.93 µM (active) in test [6]; 6.49 µM (active) and 2.93 µM (active) in test [7]; 0.727 µM (active) in test [10]; 7.43 µM (active) and 1.34 µM (active) in test [12]; 2.38 µM (active) in [14]; 5.52 µM (active) and 2.93 µM (active) in test [15]. Moreover, the AC50 in [4] is 14.8 µM (active).
